Molecules are shown by their SMILES. Several values for one entry are separate records, joined by “and”; a condition that tells them apart may be missing. Equal entries are not always repeated.

Holding throughout (assay type): functional
The test system of experiment [1] is Plasmodium falciparum. Nature of the experiment: GSK_TCMDC: Inhibition of Plasmodium falciparum 3D7 in whole red blood cells, using parasite LDH activity as an index of growth. Test compounds present at 2uM.
For experiment [2], the system named is Plasmodium falciparum. The experiment is described as follows: GSK_TCMDC: Inhibition of Plasmodium falciparum Dd2 in whole red blood cells, using parasite LDH activity as an index of growth. Test compounds present at 2uM.
Experiment [3] concerns HepG2. The experiment is described as follows: GSK_TCMDC: Percent inhibition of human HepG2 cell line. Test compounds present at 10uM.

Turning to `CN(CC(=O)Nc1cc(C(F)(F)F)ccc1-n1cncn1)Cc1nc2ccccc2s1`, the Inhibition in experiment [1] was found to be 87%; in experiment [2], 64%; in experiment [3] it was 3%.
Consider `CCCc1ccc(S(=O)(=O)NC2CCN(c3ccnc(Nc4ccc(F)cc4)n3)C2)cc1` (stereo not given), for which the figures for the Inhibition in experiment [1], in experiment [2] and in experiment [3] were 95%, 56% and 40%, respectively.
The matching figures for `Cc1c(CNCCCNc2nc3cscc3[nH]2)sc(C(F)F)c1Br.Cl`: 99%, 11% and 1%.
On the same counts, the results for `COc1ccc(-c2nc(NC(=O)Cc3coc4cc(OC)ccc34)sc2C)cc1` are 100%, 77% and 9%.
On the same counts, the results for `Cc1cc(S(=O)(=O)N2CCCCC(c3ccc(C(F)(F)F)cc3)=N2)c(Cl)cc1Cl` are 97%, 97% and 17%.
For `N#Cc1c(N2CCCCCC2)nc(N)c2c(N)nc3c(c12)CC(=O)N3c1ccc(F)cc1`, the Inhibition in experiment [1] worked out at 97%; in experiment [2], 91%; in experiment [3] it was 0%.
As to `CCCNCc1ccc(-c2ccc(CN(CC3CCCO3)C(=O)COc3ccccc3Cl)cc2)nc1.O=C(O)C(F)(F)F` (stereo not given), the Inhibition in experiment [1] is reported as 89%; in experiment [2] it was 11%; in experiment [3], 5%.
The matching figures for `O=C(Nc1cc(F)cc(F)c1)N[C@H]1CCN(CCCCCNC(=O)C2CC2c2ccc(Cl)c(Cl)c2)C1` (stereo not given in full): 88%, 0% and 24%.
`CCCCN1CCN(c2cc(NS(=O)(=O)c3ccc(C(=O)Nc4ccc(C(F)(F)F)cc4)cc3)ccc2OC)CC1.O=C(O)C(F)(F)F`: the results for the Inhibition in experiment [1], in experiment [2] and in experiment [3] were 99%, 20% and 17%, respectively.
As to `CCCCCn1c(Sc2ccc(C#N)c([N+](=O)[O-])c2)nnc1-c1cccs1`, the Inhibition in experiment [1] is recorded as 91%; in experiment [2] it was 38%; in experiment [3], 19%.
The matching figures for `Cc1cccc2nc(-c3ccc(-c4ccc(CN5CCN(c6ccncc6)CC5)cc4)s3)[nH]c12.O=C(O)C(F)(F)F`: 100%, 98% and 85%.
Consider `CCc1nc(N)nc(N)c1-c1ccc(Cl)cc1` [PYRIMETHAMINE], for which the Inhibition in experiment [1] is 94% and 93%; in experiment [2], 0%; in experiment [3], 71% and 66%.
On to `Cl.N#Cc1ccc2c(c1)CN(CCC1CCC(NC(=O)c3cc4ccccc4cc3N)CC1)CC2` (stereo not given), for which the Inhibition is 80% in experiment [1], 52% in experiment [2] and 5% in experiment [3].
Regarding `CCCN1CCCN(Cc2cccc(NC(=O)c3ccc(-c4ccccc4)cc3)c2)CC1.O=C(O)C(F)(F)F`, the Inhibition in experiment [1] is 92%; in experiment [2] it was 15%; in experiment [3], 34%.
Turning to `c1ccc(Oc2ccc(Nc3ccnc4cc(-c5ccc(CNCCN6CCOCC6)o5)ccc34)cc2)nc1`, the Inhibition in experiment [1] is reported as 100%; in experiment [2], 100%; in experiment [3] it was 0%.
Take `COc1ccc2ccccc2c1C=NN=c1cc(C)[nH]c2c(C)cccc12`: the Inhibition in experiment [1] is 100%; in experiment [2], 94%; in experiment [3] it was 0%.
The matching figures for `CCOC(=O)c1ccc(OCCOc2ccccc2)cc1`: 99%, 0% and 63%.
Take `CCOCCCn1c(=N)c(C(=O)NCc2ccc(OC)cc2)cc2c(=O)n3cccc(C)c3nc21`: the Inhibition was 99% in experiment [1], 46% in experiment [2] and 24% in experiment [3].
The matching figures for `COc1ccc2nccc([C@@H](O)CN3CCC(NS(=O)(=O)c4cc(Br)c(Br)s4)CC3)c2c1`: 92%, 36% and 14%.
The matching figures for `CCNc1cc(C(=O)N[C@@H](Cc2ccccc2)[C@H](O)CNC2CCC(C)(C)CC2)cc(N2CCCCS2(=O)=O)c1.Cl`: 98%, 71% and 1%.
On the same counts, the results for `CC1CN(c2cnn(C/C=C/c3ccc(NC(=O)c4ccc([N+](=O)[O-])cc4)cc3)c(=O)c2Cl)CC(C)N1.O=C(O)C(F)(F)F` (stereo not given) are 96%, 38% and 22%.
Regarding `Cc1ccc(-c2cc(C(=O)Nc3ccc(S(=O)(=O)N(C)Cc4ccccc4)cc3)[nH]n2)c(O)c1`, the Inhibition is reported as 99% in experiment [1], 67% in experiment [2] and 34% in experiment [3].
The matching figures for `O=C(Nc1ccc(-c2ccc(-c3nc4cc(C(F)(F)F)ccc4[nH]3)s2)cc1)c1c[nH]cn1`: 92%, 61% and 66%.
For the molecule `CNC(=O)CSc1nnc(-c2ccc(C)cc2)c(-c2ccc(C)cc2)n1`, the Inhibition is recorded as 94% in experiment [1], 49% in experiment [2] and 2% in experiment [3].
As for `CCCCN1C(=O)C2CC(=O)CC(C3CCCCC3)C2C1=O` (stereo not given), the figures for the Inhibition in experiment [1], in experiment [2] and in experiment [3] were 97%, 1% and 0%, respectively.
The matching figures for `COc1cc2nc(NCCc3ccccc3)nc(NCc3cnn(C)c3C)c2cc1OC`: 99%, 94% and 13%.
As for `Clc1cc(Cl)c2cc(CNCCCNc3ccc4ccccc4n3)[nH]c2c1.O=C(O)C(F)(F)F`, the figures for the Inhibition in experiment [1], in experiment [2] and in experiment [3] were 99%, 54% and 98%, respectively.
The matching figures for `CCc1n[nH]c(C(=O)Nc2cccc(N3CCCC3)c2)c1C`: 81%, 52% and 15%.
`Cc1[nH]c(C)c(-c2ccc(OCc3ccc(F)cc3)cc2)c(=O)c1Cl`: the results for the Inhibition in experiment [1], in experiment [2] and in experiment [3] were 95%, 96% and 0%, respectively.
The matching figures for `CCN(CC)CCCCOc1ccc2c(c1)C(=O)c1cc(OCCCCN(CC)CC)ccc1-2.Cl`: 100%, 44% and 24%.
